The record followed here is PubChem BioAssay (Tox21).

Results filed as inconclusive are left out. A call without a number means that no potency is given here. Values without a mark were called inactive. Active and inactive are the calls of the source. The call rests on the fitted dose curve; in most records, active means well fitted curve in the direction sought with a large enough effect in the repeat runs; inconclusive means weak or mixed curves; inactive means no such curve, though single readings can be large; an effect the other way counts as inactive or inconclusive.
Further: nearly all actives have a fitted effect of over 50% in size.

One assay is described as follows: qHTS RealTime-Glo MT Cell Viability Assay in HepG2 cells - 16 hour (AID 1224885). As to conditions: RealTime-Glo luminescence; series mostly up to 76.8 µM. An outline of the steps: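 Real-time, nonlytic viability: 600 HepG2 cells/well mixed with NanoLuc enzyme plus prosubstrate; 5 h settle, compound (DMSO) added by pintool; luminescence monitored over 40 h at 37 C.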
Take `CCCCCCOc1ccc(N)cc1`: the compound was called inactive. Regarding `CC1=NN(c2cc(Cl)c(S(=O)(=O)O)cc2Cl)C(=O)C1N=Nc1ccc(S(=O)(=O)O)cc1` (centres undefined), the call was inactive. Consider `CCC1(C)NC(=O)NC1=O` (centres undefined), for which the outcome was inactive. On the same count and under the same terms, for `CCCCCCCCCCCCCCCCOP(=O)([O-])OCC[N+](C)(C)C` the value was “inactive”; for `CCCCCCCCc1ccc(S(=O)(=O)O)cc1`, “inactive”; for `CCc1cc2cc(OC)c(OC)cc2c(Cc2ccccc2)n1`, “inactive”. Regarding `CN(C)CCOc1ccccc1Cc1ccccc1`, the result was inactive. Take `Oc1ccccc1C=NCc1ccccc1`: the compound was classed as inactive. For the compound `Cc1onc(-c2ccccc2)c1C(=O)Cl`, the call was inactive. For `C=CCCCCCCCCO`, the compound was classed as inactive. As for `Clc1cccc(-c2cc(Cl)cc(Cl)c2)c1`, the call was inactive.

In the case of `CCCCOc1cc(C(=O)NCCN(CC)CC)c2ccccc2n1`, the compound was called inactive.

Regarding `CCCCNc1ccc(C(=O)OCCN(CC)CC)cc1`, the result was inactive. On to `CC(C)(C)c1cccc(O)c1`, for which the compound was called inactive.

Regarding `COC(=O)/C=C(/C)N`, the compound was classed as inactive. Turning to `CC(C)C(=O)OCC(C)(C)C(O)C(C)C` (centres undefined), the compound was classed as inactive.

With `COC(=O)N[C@H](C(=O)N[C@@H](Cc1ccccc1)[C@@H](O)CN(Cc1ccc(-c2ccccn2)cc1)NC(=O)[C@@H](NC(=O)OC)C(C)(C)C)C(C)(C)C`, the call was inactive. Same read-out and setting: the value for `CCCCCOc1ccc(C2SC(=O)NC2=O)cc1OCC` (centres undefined) was “inactive”; that for `NCCCN1CCN(CCCN)CC1` was “inactive”; that for `CC[C@H]1CC[C@H](NCc2cc3c(cc2OC)[C@H]2C[C@H]2C(=O)N3C)[C@H](c2ccccc2)N1` was “inactive”. With `CCN(CC)CCNC(=O)COc1ccc(Cl)cc1`, the compound was called inactive. In the case of `COc1ccc2nc(NC(=O)Nc3ccccc3)sc2c1`, the compound was classed as inactive.

Regarding `CCC(=O)c1ccc2c(c1)N(CCCN(C)C)c1ccccc1S2`, the call was inactive. Same read-out and setting: the value for `Cc1cc(NS(=O)(=O)c2ccc(N)cc2)nc(C)n1` was “inactive”; that for `O=Cc1ccc(O)c(O)c1O` was “inactive”.

For `CN(C)C(=O)NC1(c2ccccc2)CCN(CCC[C@]2(c3ccc(Cl)c(Cl)c3)CCCN(C(=O)c3ccccc3)C2)CC1`, the activity change, negative = cytotoxic was -10.4% [at 15.8 µM]. For the compound `CN1CCN(C2=Nc3ccccc3Oc3ccc(Cl)cc32)CC1`, the call was inactive. Turning to `CCOc1ccc(NS(=O)(=O)c2ccc(N)cc2)nn1`, the compound was called inactive. Take `CCN(CC)CCOc1ccc(Cc2ccccc2)cc1`: the compound was called inactive.

As to `CCCN(CCC)C(=O)C(CCC(=O)O)NC(=O)c1ccccc1` (centres undefined), the compound was classed as inactive. For `CCCc1c2oc(C(=O)O)cc(=O)c2cc2c(=O)cc(C(=O)O)n(CC)c12`, the compound was called inactive.

Take `CN(CCCN1c2ccccc2CCc2ccccc21)CC(=O)c1ccc(Cl)cc1`: the compound was called inactive.

In the case of `CC1=C2[C@H](/C=C(\C)C(=O)O)CC[C@@H](C)[C@H]2CC1`, the compound was called inactive.

As for `CC(C)S`, the call was inactive. Consider `C=CC(C)(O)CC/C=C(\C)CCC=C(C)C` (centres undefined), for which the call was inactive.

In the case of `CCOC(=O)COc1ccc2c(c1)CC(NCC(O)c1cccc(Cl)c1)CC2` (centres undefined), the outcome was inactive. On to `Cc1ccc(C(C)C)cc1O`, for which the compound was classed as inactive.

The next assay in a line: qHTS RealTime-Glo MT Cell Viability Assay in HEK293 cells - 24 hour (AID 1224886). Further: potency means the concentration at half of the fitted maximal effect. Particulars: RealTime-Glo luminescence; series mostly up to 76.8 µM. An outline of the steps:
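Cells + reagent dispensed (600 cells/well, HEK293) → 5 h at 37 C/5% CO2 → 23 nL compound in DMSO pinned → 40 h at 37 C → luminescence read at 0, 8, 16, 24, 32, 40 h.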
(Quantitative high-throughput screening tests each substance at several concentrations.)
As for `CC1=NN(c2cc(Cl)c(S(=O)(=O)O)cc2Cl)C(=O)C1N=Nc1ccc(S(=O)(=O)O)cc1` (centres undefined), the Potency result is “inactive”. For the compound `CCC1(C)NC(=O)NC1=O` (centres undefined), the Potency entry was “inactive”. Same read-out and setting: the value for `CCCCCCCCCCCCCCCCOP(=O)([O-])OCC[N+](C)(C)C` was “inactive”; that for `CCCCCCCCc1ccc(S(=O)(=O)O)cc1` was “inactive”. On the same count and under the same terms, for `CCc1cc2cc(OC)c(OC)cc2c(Cc2ccccc2)n1` the value was 16.9 µM (active). Still for that read-out and setting: for `CN(C)CCOc1ccccc1Cc1ccccc1` the value was “inactive”; for `Oc1ccccc1C=NCc1ccccc1`, “inactive”; for `CC/C=C\CCOC(=O)CCCCC`, “inactive”. Turning to `Cc1onc(-c2ccccc2)c1C(=O)Cl`, the Potency result is “inactive”. Regarding `C=CCCCCCCCCO`, the Potency result is “inactive”. As to `Clc1cccc(-c2cc(Cl)cc(Cl)c2)c1`, the Potency result was “inactive”. With `CC(C)(C)c1cccc(O)c1`, the Potency result is “inactive”. `COC(=O)/C=C(/C)N`: the Potency result was “inactive”. Same read-out and setting: the value for `CC(C)C(=O)OCC(C)(C)C(O)C(C)C` (centres undefined) was “inactive”.

With `COC(=O)N[C@H](C(=O)N[C@@H](Cc1ccccc1)[C@@H](O)CN(Cc1ccc(-c2ccccn2)cc1)NC(=O)[C@@H](NC(=O)OC)C(C)(C)C)C(C)(C)C`, the Potency result is “inactive”. The same measure, in the same setting: the value for `CCCCCOc1ccc(C2SC(=O)NC2=O)cc1OCC` (centres undefined) was “inactive”.

With `NCCCN1CCN(CCCN)CC1`, the Potency entry was “inactive”. On to `CC[C@H]1CC[C@H](NCc2cc3c(cc2OC)[C@H]2C[C@H]2C(=O)N3C)[C@H](c2ccccc2)N1`, for which the Potency is 21.9 µM (active). Consider `CCN(CC)CCNC(=O)COc1ccc(Cl)cc1`, for which the Potency result was “inactive”. On to `COc1ccc2nc(NC(=O)Nc3ccccc3)sc2c1`, for which the Potency was 4.77 µM (active). On to `CCC(=O)c1ccc2c(c1)N(CCCN(C)C)c1ccccc1S2`, for which the Potency is 10.7 µM (active).

Regarding `Cc1cc(NS(=O)(=O)c2ccc(N)cc2)nc(C)n1`, the Potency entry was “inactive”. As to `O=Cc1ccc(O)c(O)c1O`, the Potency entry is “inactive”.

For `CN1CCN(C2=Nc3ccccc3Oc3ccc(Cl)cc32)CC1`, the Potency result is “inactive”.

For the compound `CCCN(CCC)C(=O)C(CCC(=O)O)NC(=O)c1ccccc1` (centres undefined), the Potency entry was “inactive”.

As for `CCCc1c2oc(C(=O)O)cc(=O)c2cc2c(=O)cc(C(=O)O)n(CC)c12`, the Potency result was “inactive”. As to `CN(CCCN1c2ccccc2CCc2ccccc21)CC(=O)c1ccc(Cl)cc1`, the Potency entry was “inactive”. Regarding `CC1=C2[C@H](/C=C(\C)C(=O)O)CC[C@@H](C)[C@H]2CC1`, the Potency is 36 µM (active). For the compound `CC(C)S`, the Potency result is “inactive”. As for `C=CC(C)(O)CC/C=C(\C)CCC=C(C)C` (centres undefined), the Potency result is “inactive”. Take `CCOC(=O)COc1ccc2c(c1)CC(NCC(O)c1cccc(Cl)c1)CC2` (centres undefined): the Potency result was “inactive”. `Cc1ccc(C(C)C)cc1O`: the Potency entry was “inactive”.
